Reference: PubChem BioAssay (NCATS)
“And” between values parts separate entries of the source, which are not always exact repeats. Equal values may be shown once. Results filed as inconclusive are left out. Entries that show only a call come without a potency. Unmarked numbers belong to inactive results. The source made the active and inactive calls. Calls come from the whole dose curve; as a rule, active = well fitted curve in the direction sought with a large enough effect; inconclusive = small, poorly fitted or top-dose-only effect, or another doubt; inactive = no such curve, though single readings can be large; an effect the other way counts as inactive or inconclusive.

What was measured:
[1] = qHTS for Inhibitors of the Aldehyde Dehydrogenase Family (ALDH1A2, ALDH1A3, ALDH2, ALDH3A1) (AID 2061307); note: nearly all actives have a fitted effect of over 50% in size; for potency: test system not described further here
[2] = target: Aldehyde dehydrogenase, mitochondrial (Homo sapiens) (UniProt P05091); test: qHTS for Inhibitors of the Aldehyde Dehydrogenase Family (ALDH2) Primary screen (AID 2061308); note: nearly all actives have a fitted effect of over 55% in size
[3] = target: Retinaldehyde dehydrogenase 3 (Homo sapiens) (UniProt P47895); test: qHTS for Inhibitors of the Aldehyde Dehydrogenase Family (ALDH1A3) Confirmatory screens (AID 2061311); note: nearly all actives have a fitted effect of over 60% in size
[4] = target: Retinal dehydrogenase 2 (Homo sapiens) (UniProt O94788); test: qHTS for Inhibitors of the Aldehyde Dehydrogenase Family (ALDH1A2) Confirmation screens (AID 2061314); note: nearly all actives have a fitted effect of over 65% in size
[5] = target: Retinaldehyde dehydrogenase 3 (Homo sapiens) (UniProt P47895); test: qHTS for Inhibitors of the Aldehyde Dehydrogenase Family (ALDH1A3) Primary screen (AID 2061315)
[6] = target: Aldehyde dehydrogenase 1A1 (Homo sapiens) (UniProt P00352); test: qHTS for Inhibitors of the Aldehyde Dehydrogenase Family (ALDH1A1) Confirmatory screens (AID 2061316); note: nearly all actives have a fitted effect of over 65% in size
Potency is the fitted concentration of half-maximal effect.

| SMILES | Potency [1] | Potency [2] | activity change, negative = inhibition [3] | Potency [4] | Potency [5] | Potency [3] | Potency [6] |
| --- | --- | --- | --- | --- | --- | --- | --- |
| C=Cc1cc(NC(=O)CN)cc(-c2nn3c(=O)cc(N4CCNCC4)nc3s2)c1 | inactive |  |  |  |  |  |  |
| Cc1ccccc1Nc1nc(C#N)nc(NC2CCCC2)n1 | 10.1 µM (active) | inactive | -21.8% [at 0.0073 µM] | 12.7 µM (active) | inactive |  |  |
| CC1(C)CC[C@]2(C(=O)O)CC[C@]3(C)C(=CCC4[C@@]5(C)C[C@@H](O)[C@H](O)[C@@](C)(CO)C5CC[C@]43C)[C@@H]2[C@@H]1O (some centres not stated) | inactive | inactive |  |  |  | 11 µM (active) |  |
| Oc1ccc(COc2cccc3ccccc23)c2cccnc12 | inactive | inactive |  |  |  | 10.1 µM (active) |  |
| O=C(c1ccco1)N1CCN(Cc2nc3ccccc3c(=O)n2-c2ccccc2[N+](=O)[O-])CC1 | inactive |  |  |  |  |  |  |
| Cc1ccn2c(=O)c(C(=O)NC(C)c3ccccc3)c(O)nc2c1 (configuration not stated) | inactive |  |  |  |  |  |  |
| Cc1c(NCCOc2ccccc2F)cccc1C(N)=O | inactive |  |  |  |  |  |  |
| COc1ccc(C2Nc3ccccc3C(=O)N2Cc2ccccc2)cc1COc1ccc(C#N)cc1 (configuration not stated) | 1.01 µM (active) | inactive |  | 0.896 µM (active) | inactive | 12.6 µM (active) |  |
| N#Cc1cccc(C#N)c1-c1nc2c3ccccc3c3cc(Cl)ccc3c2[nH]1 | inactive | inactive |  | inactive | 25.1 µM (active) | 5.65 µM (active) |  |
| NCC(CNc1nc(Nc2cccc(NC(=O)N3CCCC3)c2)ncc1I)C(=O)c1cccs1 (configuration not stated) | inactive | 20 µM (active) |  |  |  |  |  |
| c1cc2c(cc1CNc1ccc(N3CCCCC3)cc1)OCO2 | 12.7 µM (active) | inactive |  |  |  | 12.7 µM (active) |  |
| O=C(O)c1ccc(-c2ccc3ncnc(NCc4cccs4)c3c2)o1 | inactive |  |  |  |  |  |  |
| N#Cc1nc(Nc2cccc([N+](=O)[O-])c2)nc(NC2CCCC2)n1 | 5.62 µM (active) | inactive |  | 6.34 µM (active) | inactive | 22.4 µM (active) |  |
| O=C(O)c1ccc(O)c2ncc(N3CC(N4CCOCC4)C3)cc12 | inactive | inactive |  | 15.9 µM (active) | inactive | 12.7 µM (active) |  |
| Oc1ccccc1C1Nc2cccc3cccc(c23)N1 | inactive | inactive |  |  |  | 12.7 µM (active) |  |
| Cc1occc1-c1ccc2ncnc(NCCc3cnc[nH]3)c2c1 | inactive | inactive |  | 28.3 µM (active) | inactive | 3.57 µM (active) |  |
| COc1ccc(NC(=O)C2CCN(c3ccc(Sc4ccc(C)cc4)nn3)CC2)cc1 | inactive |  |  |  |  |  |  |
| O=C(O)c1ccc(-c2noc(-c3ccccc3F)n2)cc1 | 3.98 µM (active) and 1.2 µM (active) | inactive |  | inactive |  | 0.565 µM (active) |  |
| COc1cccc(-c2nc(-c3ccc(C(=O)O)cc3)no2)c1 | 1.2 µM (active) | inactive |  | inactive |  | 0.504 µM (active) |  |
| CCOC(=O)C1CCN(C(=O)C(C)(C)NC(=O)Nc2ccc(N)cc2)CC1 | inactive | inactive |  |  |  |  |  |
| O=C(c1ccco1)N1CCN(c2nc(-c3ccc(Br)cc3)cs2)CC1 | 3.98 µM (active) | inactive |  | inactive | inactive | 15.8 µM (active) |  |

| SMILES | Potency [1] | Potency [2] | activity change, negative = inhibition [3] | Potency [4] | Potency [5] | Potency [3] | Potency [6] |
| --- | --- | --- | --- | --- | --- | --- | --- |
| COc1ccc2nc(-c3ccc(F)cc3)sc2c1 | 5.38 µM (active) | inactive |  |  |  |  |  |
| NNC(=O)c1ccc2ccccc2n1 | inactive |  |  |  |  |  |  |
| COc1ccccc1C(=O)Nc1nc2nc(C)cc(=O)n2[nH]1 | inactive |  |  |  |  |  |  |
| Cc1ccc2nc3sc(C(=O)NCCCN(C)C)cc3cc2c1 | 12.1 µM (active) | inactive |  |  |  | 21.5 µM (active) |  |
| CC(=O)NC(C)c1cc(F)c2cccnc2c1O (configuration not stated) | 2.52 µM (active) | inactive |  | 10.1 µM (active) | inactive | 11.3 µM (active) |  |
| Cc1ccc(CNc2ccc(N3CCCCC3)cc2)cc1 | 11.3 µM (active) | inactive |  | 28.3 µM (active) |  | 20.1 µM (active) |  |
| COc1cccc(C2c3c(ncn(-c4ccccc4-c4ccccc4)c3=N)Oc3ccc4ccccc4c32)c1 (configuration not stated) | 8.91 µM (active) | inactive |  | 7.98 µM (active) | inactive | 15.8 µM (active) |  |
| O=C(O)c1ccc(-c2noc(-c3cccc(F)c3)n2)cc1 | 1.52 µM (active) | inactive |  |  |  |  |  |
| COc1cccc(C2c3c(ncn(-c4ccccc4)c3=N)Oc3ccc4ccccc4c32)c1 (configuration not stated) | inactive | inactive |  | 12.7 µM (active) | inactive | 11.3 µM (active) |  |
| CCOC(=O)C1CCN(c2ncc(-c3ccc4c(c3)OCCCO4)s2)CC1 | 5.65 µM (active) | inactive |  | 4 µM (active) |  | 10.1 µM (active) |  |
| Cc1ccccc1Cn1cnc2cc(-c3cccc(NC(=O)Cc4ccccc4)n3)ccc21 (tested in a mixture with another compound) | inactive |  |  |  |  |  |  |
| C=C1CN(Cc2ccc(C(=O)Nc3ccccc3N)cc2)C(=O)c2ccccc21 | 15.8 µM (active) | inactive |  | inactive | inactive | inactive |  |
| COc1ccc(-n2ncc3c2CCCC3NC(=O)c2cccc(OC(F)(F)F)c2)cc1 (configuration not stated) | 12.6 µM (active) |  |  |  |  |  |  |
| CSCc1cccc(C(=O)Nc2cccnc2)c1 | inactive |  |  |  |  |  |  |
| CC(C)C(=O)OCc1ccc(-c2nn(Cc3ccccc3)c3ccccc23)o1 | inactive |  |  |  |  |  |  |
| O=C(Cc1ccc(-c2csc(Nc3ccc(F)cc3)n2)s1)N1CCOCC1 | 7.12 µM (active) |  |  |  |  |  |  |
| c1cc2c(cc1CNc1ccc(N3CCOCC3)cc1)OCO2 | 11.3 µM (active) | inactive |  |  |  | 6.34 µM (active) |  |
| Cc1ccc(CNc2ccc(N3CCN(C)CC3=O)cc2)cc1 | inactive | inactive |  |  |  |  |  |
| COC(=O)c1ccc(S(=O)(=O)N2CCC(c3nc4ccccc4s3)CC2)cc1 | inactive |  |  |  |  |  |  |
| CC(=O)Nc1sc2c(c1-c1nc3ccccc3o1)CCN(C(C)C)C2 | 7.08 µM (active) | inactive |  |  |  | 12.6 µM (active) |  |
| CN(C)[S+](=O)([O-])c1ccc(-c2cncc(NC(=O)c3cccs3)c2)cc1 | 2 µM (active) | inactive |  | 6.31 µM (active) | inactive | 0.562 µM (active) | inactive |

| SMILES | Potency [1] | Potency [2] | activity change, negative = inhibition [3] | Potency [4] | Potency [5] | Potency [3] | Potency [6] |
| --- | --- | --- | --- | --- | --- | --- | --- |
| CC(=O)Nc1ccc(-c2c(NC(C)=O)sc3c2CCNC3)cn1 | inactive | inactive |  | 11.3 µM (active) | inactive | inactive | 17.9 µM (active) |
| COc1cccc(C2=Nn3c(nnc3-c3ccccc3C)SC2)c1 | 2.51 µM (active) | inactive |  | 17.8 µM (active) | inactive | 22.4 µM (active) | 10.1 µM (active) |
| CCOC(=O)c1ccc2c(c1)c(C(C)=O)c(C)n2-c1ccc(OC)cc1 | inactive | inactive |  | inactive | inactive | inactive | inactive |
| O=C1N/C(=C\c2ccco2)C(=O)N1Cc1ccccc1 | 0.798 µM (active) | inactive |  | 12.7 µM (active) | inactive | 11.3 µM (active) | 3.57 µM (active) |
| CN(CC(=O)Nc1cccc(N2CCOCC2)c1)Cc1c(O)ccc2ccccc12 | 5.65 µM (active) | inactive |  | 11.3 µM (active) | inactive | 12.7 µM (active) | 4 µM (active) |
| CC(=O)Nc1ccc(OCc2cccc(C3Nc4ccccc4C(=O)N3Cc3ccco3)c2)cc1 (configuration not stated) | 10.1 µM (active) | inactive |  | 14.2 µM (active) | inactive | 12.7 µM (active) | 5.65 µM (active) |
| Cc1cnc(-c2ccccc2CO)nc1NCC1CCN(c2cccnc2)CC1 | inactive | inactive |  | 11.3 µM (active) | inactive | inactive |  |
| Cc1ccc(-c2cc(C(=O)Nc3ccc(-c4noc(=O)[nH]4)cc3)c3ccccc3n2)cc1C | 7.08 µM (active) | inactive |  | inactive | inactive | 11.2 µM (active) | inactive |
| COc1ccc(-n2c(C)c(C(C)=O)c3ccccc32)cc1 | 0.4 µM (active) | inactive |  | inactive | inactive | 15.8 µM (active) |  |
| O=C(CSc1nc2ccccc2n1CCc1ccccc1)c1ccc(O)c(O)c1 | 12.7 µM (active) | inactive |  | inactive | inactive | 11.3 µM (active) | 7.98 µM (active) |
| CC(=O)N1CCN(c2ccc(NCc3cccs3)cc2)CC1 | 3.18 µM (active) | inactive |  | 5.65 µM (active) |  | 7.98 µM (active) | 10.1 µM (active) |
| Cc1ccc(CNc2ncnc3ccc(-c4ccoc4)cc23)o1 | inactive | inactive |  | 20.1 µM (active) | inactive | inactive |  |
| COc1ccc(C2Nc3cccc(OC)c3C(=O)N2Cc2ccccc2)cc1COc1ccc(NC(C)=O)cc1 (configuration not stated) | 1.13 µM (active) | inactive |  | 10.1 µM (active) | inactive | 12.7 µM (active) | 11.3 µM (active) |
| NC(=O)C1CCN(c2ncc(-c3ccc4c(c3)OC(F)(F)O4)s2)CC1 | 10.1 µM (active) | inactive |  | inactive | inactive | inactive |  |
| Cc1ccc(S(=O)(=O)Nc2cnccc2C(=O)Nc2nc(-c3ccc4c(c3)CCCC4)cs2)cc1 | 22.5 µM (active) | inactive |  | 8.96 µM (active) | inactive | inactive | 11.3 µM (active) |
| COC(=O)c1ccc(O)c2ncc(N3CC[C@H](N)C3)cc12 | inactive | inactive |  | inactive | inactive | 12.7 µM (active) | 11.3 µM (active) |
| O=C(O)c1cccc(-n2cccc2/C=C2/C(=O)N(Cc3ccc(F)cc3)C(=O)N2Cc2ccc(F)cc2)c1 | 14.2 µM (active) | inactive |  | inactive | inactive | inactive | inactive |
| Cc1c(C(=O)OCC2CCCCO2)[nH]c2c1C(=O)CC(c1ccco1)C2 (configuration not stated) | inactive | inactive |  | 7.12 µM (active) | inactive | 14.1 µM (active) | 1.42 µM (active) |
| NC(=O)C1CCN(c2ncc(-c3ccc(Br)cc3)s2)CC1 | 5.65 µM (active) | inactive |  | inactive | inactive | 22.4 µM (active) | 11.3 µM (active) |
| COc1ccc(-c2c(NC(C)=O)sc3c2CCNC3)cc1 | inactive | inactive |  | 20.1 µM (active) | inactive | inactive | 11.3 µM (active) |
